Screening data as filed in PubChem.
DT40 TDP1 no CPT: qHTS for Inhibitors of human tyrosyl-DNA phosphodiesterase 1 (TDP1): qHTS in cells in absence of CPT. DT40 Tdp1-/- hTDP1 cells, no CPT, ATP luminescence, 48 h. Potency, µM (highest dose often 46.2 µM), for inactives: top-dose activity change, negative = growth inhibition, actives largely listed as inhibitors. 15% of 420,000 active; also: potency is read from the fitted curve at half-maximal effect; nearly all actives have a fitted effect of over 55% in size
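A cellular qHTS used chicken DT40 cells lacking endogenous Tdp1 but carrying stably transfected human TDP1. Compounds were applied without camptothecin, and cell growth kinetics were judged by ATP-dependent luminescence after ≥48 hr.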
IL-1B inflam inh: blocks inflammasome-driven IL-1 beta release; AID 743279; 4.7% of 360,000 active; THP-1 LPS/ATP IL-1B secretion, AlphaLISA, 16 h; hits give low values; activity change, % at 57.5 µM; in the data active = activity change below about -50%; inconclusive = mostly about -30% to -49%
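THP-1 cells pretreated 1 hr with compounds (up to 57.5 uM final), then stimulated with LPS (250 ng/mL final) plus ATP (1.25 mM final); secreted IL-1B measured by AlphaLISA after 16 hr, decreased signal indicating inhibition.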
HT1080 IDH1KD tx: kills HT-1080 cells with IDH1 knockdown; Potency, µM (series often up to 46.1 µM), without a hit: at the top dose activity, negative = toxicity, usual class: cytotoxic; 2% of 360,000 active; HT-1080 IDH1 knockdown viability, ATP luminescence, 48 h; AID 686971;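 also: potency is read from the fitted curve at half-maximal effect; 0% = DMSO wells and -100% = cell-free medium wells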
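CellTiter-Glo luminescence after 48 h compound exposure at 37 degrees C of IDH1-knockdown HT-1080 cells in 5% FBS RPMI. %Activity scaled between DMSO wells and cell-free media wells, with curves fitted and assigned curve classes.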
HT1080NT lethal: kills 2HG-producing HT-1080-NT fibrosarcoma cells | HT-1080-NT fibrosarcoma viability, CellTiter-Glo ATP luminescence, 48 h | Potency, µM (doses to about 46.1 µM), for inactives: at the highest dose activity, negative = less viability, actives largely listed as cytotoxic | 1.6% of 360,000 active | AID 686970;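 also: NT is the 2HG producing partner of a matched IDH1 knockdown line; potency is read from the fitted curve at half-maximal effect; 0% = DMSO-treated cells and -100% = media-only wells without cells; nearly all actives have a fitted effect of over 55% in size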
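750 cells/well, RPMI + 5% FBS; 2 h settle, compound pin-transfer, 48 h at 37 degrees C. CellTiter-Glo 10 min RT, luminescence. Normalized to DMSO and media-only wells.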
DT40 TDP1 CPT: DT40-hTDP1 cell growth loss with CPT; chicken DT40 Tdp1-/-;hTDP1 cells + 20 nM CPT, ATP luminescence, 48 h; Potency, µM (top dose mostly 46.2 µM), inactives show top-dose activity change, negative = growth inhibition, actives largely listed as inhibitors; 12% of 420,000 active; also: potency is read from the fitted curve at half-maximal effect; nearly all actives have a fitted effect of over 55% in size
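Chicken DT40 Tdp1-/- cells stably complemented with human TDP1 were seeded at 400 cells/well in medium containing 20 nM camptothecin, exposed to pin-transferred compounds, and grown at 37 °C for at least 48 hr. Viability was read as ATP luminescence.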
Numbers without * were called inactive; [ ] = another dose, or the depositor's remark. Most compounds without a hit are left out; they make up all but 19% or so of the library. Unless noted, calls follow the shape of the dose curve; as a rule, active = well fitted curve in the direction sought with a large enough effect; inconclusive = small, poorly fitted or top-dose-only effect, or another doubt; inactive = no such curve, though single readings can be large; an effect the other way counts as inactive or inconclusive. Unless noted, % is scaled to controls: 0 for no effect and ±100 for the full control effect.

What do the screens show for `CCOc1ccc(CN(C)C(=O)CNC(=O)C2CCCCC2)cc1OC`?
DT40 TDP1 no CPT: -10%; IL-1B inflam inh: -7; HT1080 IDH1KD tx: 9%; HT1080NT lethal: 12%; DT40 TDP1 CPT: -19%

How did COc1ccc(OC)c(/C=N/NC(=O)C(O)c2ccccc2)c1 (stereo unspecified) do in these assays?
DT40 TDP1 no CPT: -29%; IL-1B inflam inh: 2; HT1080 IDH1KD tx: 1%; HT1080NT lethal: 3%; DT40 TDP1 CPT: -25%

How did CCN(C(=O)c1cn(CC)c(=O)c2cc(OC)c(OC)cc12)c1ccccc1F do in these assays?
DT40 TDP1 no CPT: 21µM*; DT40 TDP1 CPT: -28%

What do the screens show for `COC(=O)c1ccc(C23CC4(C2)[C@H](CN(Cc2ccc(C(F)(F)F)cc2)[C@@H]4c2ccccc2)C3c2ccccc2)cc1` (stereo partly specified)?
DT40 TDP1 no CPT: 4.1µM*; IL-1B inflam inh: 24; HT1080 IDH1KD tx: -4%; HT1080NT lethal: -8%; DT40 TDP1 CPT: 7.3µM*

How did Cc1ccccc1Cn1c2ccccc2c2cnn(CC(=O)NC(C)CCc3ccccc3)c(=O)c21 (stereo unspecified) do in these assays?
DT40 TDP1 no CPT: 9.2µM*; DT40 TDP1 CPT: 9.2µM*

How did Nc1[nH]n2c(=O)c3c(nc2c1N=Nc1ccccc1)CCCC3 do in these assays?
DT40 TDP1 no CPT: 18µM*; IL-1B inflam inh: -26; HT1080 IDH1KD tx: -23%; HT1080NT lethal: -13%; DT40 TDP1 CPT: inconclusive

What do the screens show for `COc1ccc(Cn2c(CCC(=O)Nc3cc(OC)c(OC)c(OC)c3)nc3cccnc32)cc1`?
DT40 TDP1 no CPT: inconclusive; DT40 TDP1 CPT: 16µM*

How did Cc1ccc(Cn2c(C)c(CNC(C)c3ccccc3)c(C(=O)O)c2C)cc1 (stereo unspecified) do in these assays?
DT40 TDP1 no CPT: 26µM*; DT40 TDP1 CPT: inconclusive

How did CS(=O)(=O)c1ccc(-c2csc(C(O)c3cccc(Cl)c3)n2)cc1 (stereo unspecified) do in these assays?
DT40 TDP1 no CPT: inconclusive; IL-1B inflam inh: 1; HT1080 IDH1KD tx: -11%; HT1080NT lethal: -1%; DT40 TDP1 CPT: inconclusive

What do the screens show for `COc1ccccc1NS(=O)(=O)c1cccc(C(=O)N/N=C/c2c(C)nn(-c3ccccc3)c2N2CCCC2)c1`?
DT40 TDP1 no CPT: 21µM*; IL-1B inflam inh: -2; HT1080 IDH1KD tx: 1%; HT1080NT lethal: 2%; DT40 TDP1 CPT: 21µM*

Results for CCN(CC)CCNC(=O)CCN1N=C(c2ccccc2)CCC1=O ?
DT40 TDP1 no CPT: 15%; IL-1B inflam inh: -11; HT1080 IDH1KD tx: -5%; HT1080NT lethal: -1%; DT40 TDP1 CPT: -5%

Results for CC(O)(c1cccnc1)c1nc(-c2ccc3ccccc3c2)cs1 (stereo unspecified) ?
DT40 TDP1 no CPT: 23µM*; IL-1B inflam inh: 5; HT1080 IDH1KD tx: inconclusive; HT1080NT lethal: inconclusive; DT40 TDP1 CPT: 21µM*

Results for CNC(=O)c1cc2c(cn1)[nH]c1ccccc12 ?
DT40 TDP1 no CPT: inconclusive; IL-1B inflam inh: 45; HT1080 IDH1KD tx: 5%; HT1080NT lethal: inconclusive; DT40 TDP1 CPT: inconclusive

What do the screens show for `CCCSCCCNC(=O)c1cc2n(n1)CCCN(Cc1ccc(C)cc1)C2=O`?
DT40 TDP1 no CPT: inconclusive; DT40 TDP1 CPT: 18µM*

Results for O=C(CNCc1ccccn1)Nc1ccc([N+](=O)[O-])cc1C(=O)Nc1ccccc1F ?
DT40 TDP1 no CPT: inconclusive; IL-1B inflam inh: 40; HT1080 IDH1KD tx: -19%; HT1080NT lethal: -15%; DT40 TDP1 CPT: inconclusive

Results for CCc1cccc(CC)c1NC(=O)COC(=O)C1(C)CC1(Cl)Cl (stereo unspecified) ?
DT40 TDP1 no CPT: 6%; IL-1B inflam inh: 22; HT1080 IDH1KD tx: 2%; HT1080NT lethal: -6%; DT40 TDP1 CPT: 16%

How did Cc1ccccc1Nc1nc(N)nc(CSCC(=O)Nc2cccc(Br)c2)n1 do in these assays?
DT40 TDP1 no CPT: 16µM*; IL-1B inflam inh: -5; HT1080 IDH1KD tx: -1%; HT1080NT lethal: 2%; DT40 TDP1 CPT: inconclusive

How did COc1ccc(C(=O)Nc2cc(C)nn2-c2cccc(F)c2)cc1 do in these assays?
DT40 TDP1 no CPT: inconclusive; IL-1B inflam inh: 3; HT1080 IDH1KD tx: 0%; HT1080NT lethal: 4%; DT40 TDP1 CPT: inconclusive

How did CCOC(=O)c1sc(NC(=O)COC(=O)Cn2cnc3ccccc32)c(C(=O)OCC)c1C do in these assays?
DT40 TDP1 no CPT: -10%; IL-1B inflam inh: 12; HT1080 IDH1KD tx: -3%; HT1080NT lethal: -14%; DT40 TDP1 CPT: -3%

Results for CC(C)C(Cl)=NOC(=O)Nc1ccc(S(N)(=O)=O)cc1 ?
DT40 TDP1 no CPT: 2.6µM*; IL-1B inflam inh: -99*; HT1080 IDH1KD tx: inconclusive; HT1080NT lethal: -1%; DT40 TDP1 CPT: 1.2µM*

What do the screens show for `O/N=C1\CC/C(=N\O)c2nn(-c3ccc(Cl)cc3Cl)nc21`?
DT40 TDP1 no CPT: inconclusive; IL-1B inflam inh: -51*; HT1080 IDH1KD tx: -18%; HT1080NT lethal: -23%; DT40 TDP1 CPT: 26µM*

What do the screens show for `O=[N+]([O-])c1cc(-c2cnc3ccccc3n2)ccc1Oc1ccc(Br)cc1`?
DT40 TDP1 no CPT: 13µM*; IL-1B inflam inh: -15; HT1080 IDH1KD tx: -10%; HT1080NT lethal: 0%; DT40 TDP1 CPT: inconclusive

What do the screens show for `COc1cccc(-n2nnc3c(=O)n(Cc4c(F)cccc4Cl)cnc32)c1`?
DT40 TDP1 no CPT: -16%; IL-1B inflam inh: -8; HT1080 IDH1KD tx: 11%; HT1080NT lethal: 11%; DT40 TDP1 CPT: -8%

Results for CCOc1ccc(NC(=O)CSc2nc3c([nH]c4ccccc43)c(=O)n2-c2cc(C)cc(C)c2)cc1 ?
DT40 TDP1 no CPT: 1%; DT40 TDP1 CPT: 2%

What do the screens show for `CCOc1ccccc1NC(=O)CCSc1nc2n[nH]c(C)c2c(=N)n1-c1ccccc1Cl`?
DT40 TDP1 no CPT: inconclusive; IL-1B inflam inh: 45; HT1080 IDH1KD tx: inconclusive; HT1080NT lethal: inconclusive; DT40 TDP1 CPT: inconclusive

What do the screens show for `Cc1nc(Nc2ccccc2)sc1-c1ccccc1`?
DT40 TDP1 no CPT: inconclusive; IL-1B inflam inh: -13; HT1080 IDH1KD tx: inconclusive; HT1080NT lethal: inconclusive; DT40 TDP1 CPT: inconclusive

How did O=C(CC1S/C(=N/N=C/c2cccs2)NC1=O)Nc1ccc(Cl)cc1 (stereo unspecified) do in these assays?
DT40 TDP1 no CPT: -2%; IL-1B inflam inh: 12; HT1080 IDH1KD tx: -8%; HT1080NT lethal: -1%; DT40 TDP1 CPT: -14%
